# Measured values as given in PubChem BioAssay AID686971 (National Center for Advancing Translational Sciences (NCATS), 2013).
# Among all 360,000 compounds or so, about 7,500 (2.1%) were called active. Inconclusive results (about 8%) are left out. Calls come from the whole dose curve; as a rule, active = well fitted cell-killing curve with a large enough effect; inconclusive = small, poorly fitted or top-dose-only effect, or effect the other way, or another doubt; inactive = no such curve, though single readings can be large or run the other way. The entries come from a sample that favours actives as a whole. Where a call stands in place of a potency, no number is given.
# Test: qHTS for induction of synthetic lethality in tumor cells producing 2HG: qHTS for the HT-1080-IDH1KD cell line
# Conditions: HT-1080 IDH1 knockdown viability, ATP luminescence, 48 h; series mostly up to 46.1 µM
# Outline: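 Using the IDH1-knockdown HT-1080 line run in the same batch and compound series as the NT line, viability after 48 h at 37 °C was determined by CellTiter-Glo luminescence and expressed as % activity.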
# Potency is the fitted concentration of half-maximal effect.
row,Structure (SMILES),Potency
1,Cc1cc(C)c(-c2c(O)c3ccccc3n(C)c2=O)c(C)c1,inactive
2,COC(=O)C[C@H]1C[C@@H]2c3cc(NC(=O)Nc4ccccc4)ccc3O[C@@H]2[C@@H](CO)O1,inactive
3,O=C(N/N=C/c1ccccc1O)/C(=C/c1ccccc1)CCO,3.26 µM (active)
4,CC(C)Nc1ncnc2c1ncn2[C@H]1CN(Cc2ccncc2)C[C@@H](CO)O1,inactive
5,CCCC(=O)Nc1ccc2c(c1)nc1n2CCSC1,inactive
6,COc1ccc(S(=O)(=O)N2CCN(CC(=O)N3CCNC3=O)CC2)cc1OC,inactive
7,Cc1ccc(-c2ccc(C3=CC(=O)CC(C)(C)C3=O)cc2)cc1,inactive
8,CC1(C(=O)O)CCN1C(=O)/C=C/c1ccccc1 (stereo not drawn),inactive
9,CC/C(=N\NC(=S)NC(C)C)c1ccc(OC(F)F)cc1,inactive
10,C=C1C(=O)OC2C1CCC(C)=CCCC1(C)OC21 (stereo not drawn),11.6 µM (active)
11,CC(=O)Oc1ccc2c(c1)C(=O)c1ccccc1C2=O,inactive
12,OCCC#Cc1ccc(N2C(c3ccsc3)=Cc3ccc(F)cc3C2c2c[nH]c3ccccc23)cc1 (stereo not drawn),25.9 µM (active)
13,COCCCn1c(=O)/c(=C/c2ccccc2OC(C)C)s/c1=C(\C#N)C(=O)Nc1ccc(C(=O)O)cc1,inactive
14,COC(=O)c1ccc(NC(=O)c2ccccc2NS(=O)(=O)c2ccccc2)cc1,11.2 µM (active)
15,OC(c1ccccc1)c1nc(/C=C/c2ccc(C(F)(F)F)cc2)cs1 (stereo not drawn),inactive
16,c1ccc2cc3[nH]c(CN4CCCCC4)nc3cc2c1,inactive
17,CCCCC(=O)NC(c1ccc(OC)c(OC)c1)c1ccc2cccnc2c1O (stereo not drawn),2.91 µM (active)
18,CCOC(=O)c1ccc(-c2ccc(C(=O)Nc3cccnc3)o2)cc1,inactive
19,CC(C)c1ccc(NC(=S)NNc2ccc(Cl)c(C(=O)O)c2)cc1,inactive
20,CCN(CC)C(=O)C1=C(C)N(Cc2ccc(F)cc2)C(=O)C(CC(=O)NCc2cccc3ccccc23)C1 (stereo not drawn),inactive
21,O=C(O)C(c1ccccc1)N1C(=O)/C(=C\c2ccc(-c3cccc(Cl)c3)o2)SC1=S (stereo not drawn),inactive
22,COc1ccc(NC(=O)c2cc(=O)[nH]c3ccccc23)cc1S(=O)(=O)N1CCOCC1,inactive
23,Cc1ccc(C(=O)NNC(=O)c2cccs2)cc1,inactive
24,O=C(C[C@H]1C[C@@H]2c3cc(NC(=O)C4CCC4)ccc3O[C@@H]2[C@H](CO)O1)NC1CCCCC1,inactive

row,Structure (SMILES),Potency
1,CN(C)CCCN(C(=O)c1ccc(S(=O)(=O)N2CCCCCC2)cc1)c1nc2ccc(Br)cc2s1,16.4 µM (active)
2,Nc1[nH]c(C(=O)c2ccccc2)c(-c2ccc(Br)cc2)c1C(=O)NC1CC1,inactive
3,Cc1onc(NC(=O)c2ccc([N+](=O)[O-])o2)c1Br,inactive
4,COc1ccc(NC(=O)CN(C)C(=O)c2cc(C)oc2C)cc1,inactive
5,CCC(=O)N1CCN(c2ccccc2NC(=O)COc2cccc(C)c2C)CC1,inactive
6,Cc1ccccc1C1=N/C(=C/c2cccnc2)C(=O)O1,inactive
7,CCCCCn1nnnc1-c1nc2cc3ccccc3cc2[nH]c1=O,7.31 µM (active)
8,CC(=O)c1ccc(OCC(=O)N(C)C2CCS(=O)(=O)C2)cc1 (stereo not drawn),inactive
9,Cc1ccc(S(=O)(=O)Nc2nc(N)n(-c3ccccc3)n2)cc1,inactive
10,Nc1nonc1-n1nnc(C(=O)N/N=C/c2ccccc2O)c1CN1CCCC1,14.6 µM (active)
11,CCOC(=O)C(=Cc1ccccc1)C(=O)c1ccccc1,18.4 µM (active)
12,CCOC(=O)[C@]12CCCC=C1N(Cc1ccc3c(c1)OCO3)C(=O)[C@H](CC(=O)N1CCN(C(=O)c3ccco3)CC1)C2,inactive
13,CC1(C(=O)NS(=O)(=O)c2cccc(F)c2)CCN1C(=O)Cc1cc(F)ccc1F (stereo not drawn),inactive
14,COc1ccc2c(CC(=O)N3CCc4cc(OC)c(OC)cc4C3)coc2c1,inactive
15,CCC(C(=O)OCC(=O)Nc1c(Cl)cc(Cl)cc1Cl)c1ccccc1 (stereo not drawn),inactive
16,CC(C)(C)NC(=O)NC(=O)COC(=O)Cc1ccc(Cl)cc1Cl,inactive
17,CC(C)(C)c1ccc(C(=O)NCC(=O)OCN2C(=O)c3ccccc3C2=O)cc1,inactive
18,CCc1nc2ccc(C(=O)NC3CCN(Cc4ccccc4)CC3)cn2c1N(C)CCN1CCOCC1,inactive
19,C1=C(CCNc2ncnc3c2cnn3-c2ccccc2)CCCC1,inactive
20,Cc1onc(-c2ccccc2Cl)c1C(=O)OCc1nnc(-c2ccccc2)o1,inactive
21,COc1ccc(S(=O)(=O)N2CCCCC2c2cc(C(=O)NCc3ccc(F)cc3)no2)cc1 (stereo not drawn),inactive
22,CC(C)(C)C1CCc2c(sc3nc(SCC(N)=O)nc(N)c23)C1 (stereo not drawn),32.6 µM (active)
23,CCOc1ccc(CCNC(=O)COC(=O)c2ccc(C)c(S(=O)(=O)N3CCOCC3)c2)cc1OCC,inactive
24,CCNC(=O)C1CCCN(C(=O)c2ccc(OC)cc2OC)CC1 (stereo not drawn),inactive
